This passage reports composite z-score and z-score results from PubChem BioAssay.

Activity calls are given as the source filed them.

In experiment [1] the test system is Plasmodium falciparum Sir2 (PF13_0152, Sir2A). Put plainly: Plasmodium falciparum Sir2A binding compounds – biochemical, small-molecule microarray, 635 nm fluorescence, primary screen (AID 1098).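 Also: score merges spot fluorescence intensity with its signal-to-noise ratio.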 The following applies: fluorescence 635 nm, higher = more signal.
Experiment [2] in a line: probe aDKK1 binding to arrayed compounds – biochemical, biotinylated probe, 635/667 nm fluorescence, primary screen (AID 1099).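 Also: score merges 667nm spot fluorescence with signal to noise across triplicate slides; reference of the scale not given here.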 The note with it: small-molecule microarray, higher = more signal.
The nature of experiment [3]: probe aCHRDL2 binding to arrayed compounds – biochemical, biotinylated probe, 635/667 nm fluorescence, primary screen (AID 1100). The note with it: small-molecule microarray, higher = more signal.
The nature of experiment [4]: change in splice reporter luminescence, either direction, cell-based, HEK293, spliceosome inhibition project, primary screen (AID 1101).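 Also: HEK293 cells carrying a splicing-competent luciferase reporter gene; test concentration not given here.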 The note with it: HEK293 splicing luciferase reporter, 24 h, higher = more signal, called active from +8 up or from −8 down.
The target in experiment [5] is Fibroblast growth factor 10 (Homo sapiens) (UniProt O15520). Put plainly: compounds binding fibroblast growth factor 10 – biochemical, small-molecule microarray, 635 nm fluorescence, primary screen (AID 1102). The following applies: FGF10 binding, fluorescence 635 nm, higher = more signal.
Fibroblast growth factor 10 (Homo sapiens), sequence (O15520 whole entry, looked up): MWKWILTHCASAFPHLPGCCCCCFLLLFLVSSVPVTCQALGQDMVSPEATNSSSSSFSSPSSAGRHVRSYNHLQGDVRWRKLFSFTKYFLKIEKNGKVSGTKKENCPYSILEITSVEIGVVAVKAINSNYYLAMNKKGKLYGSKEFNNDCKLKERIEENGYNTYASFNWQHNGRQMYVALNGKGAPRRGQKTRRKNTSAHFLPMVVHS
Experiment [6] concerns glycogen synthase kinase-3 (GSK3A per assay name; protocol says GSK3B). Put plainly: compounds binding glycogen synthase kinase-3 – biochemical, small-molecule microarray, 635 nm fluorescence, GSK3A, primary screen (AID 1103). Also: the record names both GSK3A and GSK3B. The note with it: fluorescence 635 nm, higher = more signal.
In experiment [7] the target is Epidermal growth factor receptor (Homo sapiens) (UniProt P00533). Put plainly: compounds binding epidermal growth factor receptor – biochemical, small-molecule microarray, 635 nm fluorescence, primary screen (AID 1104).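 Also: score merges 667 nm emission intensity with spot signal to noise over triplicate slides.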 The note with it: EGFR binding, higher = more signal.
Epidermal growth factor receptor (Homo sapiens), sequence (P00533 whole entry, looked up): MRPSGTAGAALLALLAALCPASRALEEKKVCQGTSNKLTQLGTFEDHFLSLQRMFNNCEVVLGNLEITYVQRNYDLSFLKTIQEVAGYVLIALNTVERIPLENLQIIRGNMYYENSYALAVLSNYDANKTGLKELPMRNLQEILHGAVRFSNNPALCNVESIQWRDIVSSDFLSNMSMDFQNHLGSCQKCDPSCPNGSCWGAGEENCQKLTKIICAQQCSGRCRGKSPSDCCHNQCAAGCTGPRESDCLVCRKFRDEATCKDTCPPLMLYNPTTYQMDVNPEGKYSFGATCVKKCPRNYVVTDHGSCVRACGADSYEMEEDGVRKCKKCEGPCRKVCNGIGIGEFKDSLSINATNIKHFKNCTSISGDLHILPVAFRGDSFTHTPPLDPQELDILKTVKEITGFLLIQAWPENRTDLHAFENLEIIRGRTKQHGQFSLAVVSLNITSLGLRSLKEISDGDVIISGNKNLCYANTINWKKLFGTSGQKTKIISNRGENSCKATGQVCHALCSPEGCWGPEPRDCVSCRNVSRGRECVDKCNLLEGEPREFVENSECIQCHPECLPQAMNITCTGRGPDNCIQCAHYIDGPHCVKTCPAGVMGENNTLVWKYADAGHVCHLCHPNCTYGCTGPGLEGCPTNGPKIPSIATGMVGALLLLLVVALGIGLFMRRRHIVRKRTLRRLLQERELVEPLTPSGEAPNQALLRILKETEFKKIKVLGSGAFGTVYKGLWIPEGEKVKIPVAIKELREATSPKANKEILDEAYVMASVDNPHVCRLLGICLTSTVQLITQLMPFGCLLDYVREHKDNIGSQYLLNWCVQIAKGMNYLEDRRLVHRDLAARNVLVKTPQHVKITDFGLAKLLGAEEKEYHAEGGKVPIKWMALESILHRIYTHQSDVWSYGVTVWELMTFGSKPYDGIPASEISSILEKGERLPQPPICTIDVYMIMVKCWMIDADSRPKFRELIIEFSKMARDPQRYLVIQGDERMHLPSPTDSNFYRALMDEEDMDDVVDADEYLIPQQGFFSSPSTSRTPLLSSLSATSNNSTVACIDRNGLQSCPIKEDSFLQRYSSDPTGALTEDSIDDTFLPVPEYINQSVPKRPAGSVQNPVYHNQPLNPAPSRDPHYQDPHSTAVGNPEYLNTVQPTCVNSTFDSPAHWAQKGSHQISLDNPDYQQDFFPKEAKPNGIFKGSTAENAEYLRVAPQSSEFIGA
Experiment [8] concerns the target Follistatin-related protein 3 (Homo sapiens) (UniProt O95633). The experiment in a line: compounds binding follistatin-related protein 3 – biochemical, small-molecule microarray, 635 nm fluorescence, primary screen (AID 1105).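 Also: score merges emission near 667 nm and signal to noise per printed spot across three slides.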 The following applies: FSTL3 binding, higher = more signal.
Experiment [9] addresses Dickkopf-related protein 1 (Homo sapiens) (UniProt O94907). Put plainly: small molecules binding DKK1 protein – biochemical, small-molecule microarray, 635 nm fluorescence scan, primary screen (AID 1106).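 Also: score merges emission near 667 nm with signal to noise over three replicate slides.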 The following applies: higher = more signal.
Experiment [10] relates to Inhibin beta A chain (activin A). The experiment in a line: small molecules binding activin A – biochemical, small-molecule microarray, 635 nm fluorescence scan, primary screen (AID 1107).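 Also: mouse activin A protein probed at 4.33 µg/mL on printed slides; score merges bound-protein fluorescence near 667 nm with spot signal-to-noise.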 The note with it: INHBA, higher = more signal.

Dickkopf-related protein 1 (Homo sapiens), sequence (O94907 whole entry, looked up): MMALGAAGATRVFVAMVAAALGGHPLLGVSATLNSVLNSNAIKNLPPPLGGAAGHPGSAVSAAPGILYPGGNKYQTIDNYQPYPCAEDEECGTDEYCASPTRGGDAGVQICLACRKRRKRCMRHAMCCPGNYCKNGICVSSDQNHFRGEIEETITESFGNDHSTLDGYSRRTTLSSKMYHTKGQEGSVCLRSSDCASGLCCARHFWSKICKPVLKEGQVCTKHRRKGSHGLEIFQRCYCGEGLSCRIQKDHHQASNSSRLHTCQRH
Follistatin-related protein 3 (Homo sapiens), sequence (O95633 whole entry, looked up): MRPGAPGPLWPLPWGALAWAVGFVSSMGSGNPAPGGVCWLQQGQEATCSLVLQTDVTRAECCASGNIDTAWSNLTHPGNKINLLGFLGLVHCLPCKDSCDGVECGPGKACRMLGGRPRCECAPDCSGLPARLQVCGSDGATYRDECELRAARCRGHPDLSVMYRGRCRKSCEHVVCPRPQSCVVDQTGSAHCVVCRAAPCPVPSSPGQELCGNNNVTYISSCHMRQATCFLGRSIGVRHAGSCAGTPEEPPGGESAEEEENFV

Consider `C=C(C(=O)CC[C@H](OC(C)=O)c1cccc(OCCO)c1)C(C)C`, for which the composite z-score in experiment [1] is -0.382; in experiment [2], -0.352; in experiment [3] it was -0.115; in experiment [5], -0.924; in experiment [6], -1.24; in [7], -1.31. The figures for the composite z-score in experiment [8], in [9] and in experiment [10] were -0.835, -1.07 and 0.0244, respectively. Besides, the z-score in [4] was 0.143 (inactive).

Consider `C=CC[C@@]1(C(=O)N2CCCCC2)N=C(c2ccc(OCCCO)cc2)O[C@@H]1c1ccccc1`, for which the composite z-score is 1.53 in [1]; 0.833 in experiment [2]; 0.613 in experiment [3]; 0.497 in experiment [5]; 1.29 in experiment [6]; 0.0106 in [7]. Besides, the composite z-score in experiment [8] is -0.0325; in experiment [9] it was -0.717; in experiment [10], 0.823. For the same compound, the z-score in experiment [4] is 0.411 (inactive).

In the case of `COc1ccc([Si](C)(C)[C@@H]2[C@@H](CCO)O[C@]3(C(=O)N(Cc4cccc(N5C(=O)c6ccccc6Oc6ccccc65)c4)c4ccccc43)[C@H]2C)cc1`, the composite z-score in experiment [1] was 0.307; in experiment [2] it was 0.0163; in [3], 0.444; in [5] it was -0.502; in experiment [6], -0.735; in experiment [7] it was -0.717. The composite z-score in [8] is -0.491; in experiment [9], -0.812; in experiment [10] it was 0.233. For the same compound, the z-score in experiment [4] is -1.19 (inactive).

Take `C=CC[C@@H](OC(=O)Nc1ccc(OC)cc1)c1ccc(OCCO)cc1`: the composite z-score in experiment [1] is 0.468; in experiment [2] it was -0.211; in experiment [3], 0.979; in experiment [5] it was -1.77; in [6], -0.711; in experiment [7], -1.99. For the same compound, the composite z-score in experiment [8] is -0.993; in experiment [9], -2.37; in experiment [10] it was -2.6. Also, the z-score in experiment [4] is -0.694 (inactive).

`NCCCCCCNC(=O)[C@@H]1C[C@@H]2C(=O)N3CCC[C@H]3C(=O)N2[C@@H]1c1ccc(O)cc1`: the composite z-score in experiment [1] is 1.27; in [2], 0.0265; in experiment [3], 0.0978; in experiment [5], 1.01; in [6], 1.3; in experiment [7], 0.235. The values for the composite z-score in [8], in experiment [9] and in experiment [10] were 0.318, 1.02 and 0.123, respectively. The z-score in [4] was 0.364 (inactive).

Consider `Cc1ccc(F)cc1S(=O)(=O)N[C@@H]1CCN(Cc2ccc(OC(C)C)cc2)C1`, for which the composite z-score is -0.38 in experiment [1]; -0.428 in [2]; -0.272 in experiment [3]; -0.514 in experiment [5]; -0.654 in experiment [6]; -0.662 in [7]. The composite z-score was -0.746 in [8], 0.183 in experiment [9] and 0.834 in [10]. For the same compound, the z-score in [4] was 2.97 (inactive).

Turning to `C=C[C@H](COC(C)=O)NS(=O)(=O)c1ccc(Br)cc1`, the composite z-score in experiment [1] is 0.786; in [2] it was -0.247; in experiment [3], -0.272; in experiment [5] it was -0.28; in [6], -0.384; in experiment [7], 0.141. Further, the values for the composite z-score in experiment [8], in experiment [9] and in experiment [10] were 0.128, 0.516 and 0.294, respectively. Further, the z-score in experiment [4] is 0.485 (inactive).

In the case of `CN(C)C(=O)[C@@]1(Cc2ccccc2N=[N+]=[N-])COC(c2ccc(OCCCO)cc2)=N1`, the composite z-score in experiment [1] turned out to be 1.54; in [2], 0.764; in experiment [3], 0.795; in [5], 0.629; in experiment [6] it was 1.05; in experiment [7] it was 0.0428. Besides, the composite z-score is 0.396 in experiment [8], -0.239 in experiment [9] and 0.0217 in experiment [10]. Moreover, the z-score in experiment [4] was -0.545 (inactive).

In the case of `COC(=O)[C@@]1(Cc2ccc(OC)cc2)[C@H]2c3cc(C(=O)N4CCCC4)n(CCc4cc5ccccc5[nH]4)c3C[C@H]2CN1C(=O)c1ccccc1`, the composite z-score in experiment [1] was 1.52; in experiment [2], 1.64; in [3], 1.43; in [5], 0.893; in experiment [6] it was 0.591; in experiment [7] it was 0.124. Moreover, the composite z-score is 1.2 in experiment [8], -0.281 in experiment [9] and 0.881 in experiment [10]. Further, the z-score in experiment [4] is 0.0555 (inactive).

In the case of `COc1ccc([Si](C)(C)[C@H]2[C@H](CC(=O)N3Cc4ccccc4C[C@H]3CO)O[C@@]3(C(=O)N(Cc4cccc(N5CCCCC5=O)c4)c4ccccc43)[C@@H]2C)cc1`, the composite z-score in experiment [1] is 1.2; in [2], -0.205; in experiment [3], -0.181; in experiment [5], 1.14; in experiment [6] it was 0.262; in experiment [7], 0.795. Besides, the composite z-score in [8] was 1.27; in experiment [9], 1.12; in experiment [10], 0.94. In addition, the z-score in experiment [4] is -0.519 (inactive).

On to `C=C(/C(=C/C[C@@H](OC(=O)c1ccncc1)c1ccccc1OCCO)c1cc(C(=O)OC)ccc1OC)C(C)C`, for which the composite z-score was 1.04 in experiment [1]; -0.223 in [2]; -0.151 in [3]; 1.12 in experiment [5]; 0.759 in experiment [6]; 0.228 in experiment [7]. The values for the composite z-score in [8], in experiment [9] and in experiment [10] were 0.467, 0.328 and 0.787, respectively. Also, in experiment [4], the z-score was -1.25 (inactive).

`Cc1c(NC(=O)/C(C#N)=C/C=C/c2ccc(N(C)C)cc2)c(=O)n(-c2ccccc2)n1C`: the composite z-score in experiment [1] came to 0.917; in [2] it was 0.735; in [3], 0.294; in [5], 0.89; in [6], 1.02; in experiment [7], 0.994. Besides, the composite z-score in experiment [8] is 0.788; in [9], 0.646; in [10], 1.08. In experiment [4], the z-score is -0.0455 (inactive).

For `COc1cc2c(cc1OC)CN(C(=O)[C@H]1[C@@H]3C(=O)O[C@@H](c4ccccc4)[C@@H](c4ccccc4)N3[C@@H](c3ccc(OCCO)cc3)[C@]13C(=O)Nc1ccc(C#CCCO)cc13)CC2`, the composite z-score in experiment [1] was 0.903; in experiment [2], -0.269; in experiment [3] it was 0.33; in experiment [5], 1.4; in experiment [6] it was 1.29; in experiment [7] it was 0.292. Moreover, the results for the composite z-score in [8], in experiment [9] and in experiment [10] were 1.37, 0.167 and 0.813, respectively. Moreover, the z-score in [4] is -0.296 (inactive).

`COc1cc(CO)cc(I)c1O[C@H]1C=C(C(=O)NCCO)C[C@@H](N(CC2CCCCC2)C(=O)c2ccc(C(F)(F)F)cc2)[C@@H]1O`: the composite z-score in experiment [1] was 0.199; in [2], -0.267; in experiment [3] it was -0.49; in experiment [5] it was 0.626; in [6] it was 0.0722; in experiment [7], 0.515. Further, the composite z-score amounted to 0.483 in experiment [8], 0.521 in [9] and 0.0031 in [10]. Moreover, the z-score in experiment [4] was -0.0436 (inactive).
